Source: ChEMBL document CHEMBL3988442, “University of Dundee, Small-Polar-MMV Screening Library” (2021)
For some assays here: Results with a measured potency or affinity are listed apart.

Assays:
Set-up in all cases: scale not given: direction of the effect not stated beside the values
[1] = molecular target: Protein translocase subunit SecA (Escherichia coli (strain K12)) (UniProt P10408); assay: Assay to Identify E. coli SecA ATPase Inhibitors; assay type: functional; conditions: 30 µM
[2] = molecular target: T1, Ubiquitin-activating enzyme e1, putative (Leishmania donovani (strain BPK282A1)) (UniProt E9BSI1); assay: Leishmania donovani Ubiquitin Activating Enzyme (LdE1); assay type: functional; conditions: 30 µM
T1 sequence (whole entry): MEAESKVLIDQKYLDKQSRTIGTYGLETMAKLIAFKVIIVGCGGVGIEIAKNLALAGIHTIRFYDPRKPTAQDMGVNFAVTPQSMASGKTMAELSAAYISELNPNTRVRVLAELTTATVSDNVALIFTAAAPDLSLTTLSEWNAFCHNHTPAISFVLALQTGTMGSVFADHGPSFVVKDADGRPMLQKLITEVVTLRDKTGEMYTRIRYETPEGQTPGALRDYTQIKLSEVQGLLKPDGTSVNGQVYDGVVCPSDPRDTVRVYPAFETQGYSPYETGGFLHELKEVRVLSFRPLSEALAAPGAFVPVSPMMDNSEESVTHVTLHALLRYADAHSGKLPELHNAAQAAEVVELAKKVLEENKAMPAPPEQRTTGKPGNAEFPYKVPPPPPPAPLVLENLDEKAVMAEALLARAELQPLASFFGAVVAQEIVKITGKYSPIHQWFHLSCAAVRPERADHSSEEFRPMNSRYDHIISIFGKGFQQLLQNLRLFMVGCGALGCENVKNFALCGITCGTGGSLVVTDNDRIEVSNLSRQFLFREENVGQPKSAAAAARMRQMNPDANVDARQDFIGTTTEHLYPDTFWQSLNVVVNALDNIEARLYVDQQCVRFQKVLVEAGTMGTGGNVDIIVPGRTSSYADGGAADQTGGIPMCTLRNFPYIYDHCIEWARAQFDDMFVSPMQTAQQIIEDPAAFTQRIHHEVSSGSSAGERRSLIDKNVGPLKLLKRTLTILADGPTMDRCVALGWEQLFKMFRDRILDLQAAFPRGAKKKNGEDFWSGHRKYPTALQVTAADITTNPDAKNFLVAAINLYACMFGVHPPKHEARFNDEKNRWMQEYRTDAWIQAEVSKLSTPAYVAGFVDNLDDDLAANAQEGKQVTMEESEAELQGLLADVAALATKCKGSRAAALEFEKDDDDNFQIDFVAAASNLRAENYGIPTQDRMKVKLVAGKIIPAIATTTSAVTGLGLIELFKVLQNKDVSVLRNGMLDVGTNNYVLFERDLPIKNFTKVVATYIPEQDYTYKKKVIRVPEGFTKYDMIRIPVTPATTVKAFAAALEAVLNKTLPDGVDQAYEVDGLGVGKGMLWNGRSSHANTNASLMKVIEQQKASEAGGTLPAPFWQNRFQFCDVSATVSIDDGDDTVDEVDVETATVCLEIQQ

[3] = molecular target: AMP-activated protein kinase, AMPK (Homo sapiens) (UniProt P54646+O43741+P54619+Q9UGJ0+Q9Y478+Q13131+Q9UGI9); assay: AMP-dependent Kinase enzyme assay. An in vitro enzyme assay that detects ADP turnover that is directly proportional to AMPK activity. This uses naive AMPK that is activated during the assay with MK-8722; assay type: functional; conditions: 30 µM
[4] = molecular target: Sialic acid-binding Ig-like lectin 9 (Homo sapiens) (UniProt Q9Y336); assay: Hs-Siglec9 ALPHAscreen SOP 20170721; conditions: 10 µM
Sialic acid-binding Ig-like lectin 9 (Homo sapiens), sequence (Q9Y336 whole entry): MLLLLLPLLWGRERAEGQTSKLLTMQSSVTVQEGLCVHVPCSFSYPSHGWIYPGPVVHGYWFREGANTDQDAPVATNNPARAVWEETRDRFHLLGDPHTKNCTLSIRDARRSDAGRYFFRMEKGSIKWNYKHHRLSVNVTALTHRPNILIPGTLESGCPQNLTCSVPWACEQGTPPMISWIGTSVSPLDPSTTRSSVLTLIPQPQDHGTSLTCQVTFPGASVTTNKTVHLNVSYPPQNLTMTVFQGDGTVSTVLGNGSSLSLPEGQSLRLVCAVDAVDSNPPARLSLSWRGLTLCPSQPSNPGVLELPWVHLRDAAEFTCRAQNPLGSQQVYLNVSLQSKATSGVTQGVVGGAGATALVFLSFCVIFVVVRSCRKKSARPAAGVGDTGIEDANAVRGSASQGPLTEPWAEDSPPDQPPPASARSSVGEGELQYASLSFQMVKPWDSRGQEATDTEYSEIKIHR

Trypanosoma cruzi = assay: Trypanosoma cruzi phosphomannomutase and mannose-1-phosphate guanylyltransferase assay; assay type: functional; conditions: 10 µM
[5] = molecular target: T2, Arginase-2, mitochondrial (Homo sapiens) (UniProt P78540); assay: in vitro enzyme assay to detect the production of urea directly proportional to the activity of Arginase II; assay type: functional; conditions: 33.3 µM; further: in the data most compounds retested in dose-response had high values
T2 sequence (whole entry): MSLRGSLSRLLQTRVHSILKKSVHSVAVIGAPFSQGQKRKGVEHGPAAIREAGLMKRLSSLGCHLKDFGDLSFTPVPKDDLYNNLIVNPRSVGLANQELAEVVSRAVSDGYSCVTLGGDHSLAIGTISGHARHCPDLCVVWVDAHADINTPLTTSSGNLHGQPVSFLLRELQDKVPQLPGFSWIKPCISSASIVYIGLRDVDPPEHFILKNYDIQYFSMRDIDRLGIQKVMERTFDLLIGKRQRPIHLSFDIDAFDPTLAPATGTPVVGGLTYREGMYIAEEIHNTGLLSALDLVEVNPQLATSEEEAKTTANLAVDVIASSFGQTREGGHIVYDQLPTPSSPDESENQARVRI

[6] = molecular target: T3, Proteasome subunit beta (Trypanosoma cruzi) (UniProt O96673); assay: Trypanosoma cruzi proteasome chymotrypsin-like activity (TcProtChymo) assay.; further: in the data most compounds retested in dose-response had high values; assay type: functional; conditions: 9.37 µM
T3 sequence (whole entry): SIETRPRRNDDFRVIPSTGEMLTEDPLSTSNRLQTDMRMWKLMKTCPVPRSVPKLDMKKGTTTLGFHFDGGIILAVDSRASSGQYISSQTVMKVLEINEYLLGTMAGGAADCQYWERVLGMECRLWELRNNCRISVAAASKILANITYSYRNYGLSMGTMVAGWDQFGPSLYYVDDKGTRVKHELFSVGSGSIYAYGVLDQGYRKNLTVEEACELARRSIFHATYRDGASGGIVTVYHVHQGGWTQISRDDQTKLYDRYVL

Homo sapiens = species on record: Homo sapiens; assay: To identify inhibition of the IFN signalling (Jak-Stat) pathway via expression of an eGFP reporter gene under the control of an IFN-stimulated response element (ISRE) containing MxA promoter.; assay type: functional; conditions: 30 µM
[7] = molecular target: T4, Tyrosyl-tRNA synthetase, putative (Trypanosoma cruzi (strain CL Brener)) (UniProt Q4DSP6); assay: Trypanosoma cruzi tyrosyl tRNA synthetase (TcYRS) _High Tyrosine SOP; assay type: functional; conditions: 30 µM; further: in the data most compounds retested in dose-response had high values
T4 sequence (whole entry): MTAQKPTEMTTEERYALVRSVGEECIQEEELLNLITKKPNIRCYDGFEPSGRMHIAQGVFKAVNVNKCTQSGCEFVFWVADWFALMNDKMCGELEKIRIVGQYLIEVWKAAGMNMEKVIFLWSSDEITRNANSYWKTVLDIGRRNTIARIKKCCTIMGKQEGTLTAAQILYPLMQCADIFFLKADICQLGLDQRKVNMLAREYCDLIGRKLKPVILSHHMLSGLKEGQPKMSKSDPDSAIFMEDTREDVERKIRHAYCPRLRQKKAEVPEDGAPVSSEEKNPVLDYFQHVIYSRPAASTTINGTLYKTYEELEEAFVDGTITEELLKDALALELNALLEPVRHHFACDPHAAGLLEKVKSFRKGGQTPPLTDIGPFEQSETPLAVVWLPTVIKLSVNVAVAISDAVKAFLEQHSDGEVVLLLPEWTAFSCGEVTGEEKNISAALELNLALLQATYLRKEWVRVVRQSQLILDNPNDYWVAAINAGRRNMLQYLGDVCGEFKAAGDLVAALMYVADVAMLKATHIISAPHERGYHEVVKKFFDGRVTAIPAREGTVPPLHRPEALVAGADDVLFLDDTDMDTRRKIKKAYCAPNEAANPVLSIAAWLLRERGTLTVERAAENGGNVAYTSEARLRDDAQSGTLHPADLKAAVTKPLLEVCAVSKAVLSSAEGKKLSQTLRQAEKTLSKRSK

[8] = molecular target: T4, Tyrosyl-tRNA synthetase, putative (Trypanosoma cruzi (strain CL Brener)); assay: Trypanosoma cruzi tyrosyl tRNA synthetase (TcYRS) SOP; assay type: functional; conditions: 30 µM
[9] = molecular target: Chromo domain-containing protein 1 (Saccharomyces cerevisiae (strain ATCC 204508 / S288c) (Baker's yeast)) (UniProt P32657); assay: ScCHD-1 Enzyme Inhibition Assay; assay type: functional; conditions: 30 µM; further: in the data most compounds retested in dose-response had high values
Chromo domain-containing protein 1 (Saccharomyces cerevisiae (strain ATCC 204508 / S288c) (Baker's yeast)), sequence (P32657 whole entry, the tested form may be a part): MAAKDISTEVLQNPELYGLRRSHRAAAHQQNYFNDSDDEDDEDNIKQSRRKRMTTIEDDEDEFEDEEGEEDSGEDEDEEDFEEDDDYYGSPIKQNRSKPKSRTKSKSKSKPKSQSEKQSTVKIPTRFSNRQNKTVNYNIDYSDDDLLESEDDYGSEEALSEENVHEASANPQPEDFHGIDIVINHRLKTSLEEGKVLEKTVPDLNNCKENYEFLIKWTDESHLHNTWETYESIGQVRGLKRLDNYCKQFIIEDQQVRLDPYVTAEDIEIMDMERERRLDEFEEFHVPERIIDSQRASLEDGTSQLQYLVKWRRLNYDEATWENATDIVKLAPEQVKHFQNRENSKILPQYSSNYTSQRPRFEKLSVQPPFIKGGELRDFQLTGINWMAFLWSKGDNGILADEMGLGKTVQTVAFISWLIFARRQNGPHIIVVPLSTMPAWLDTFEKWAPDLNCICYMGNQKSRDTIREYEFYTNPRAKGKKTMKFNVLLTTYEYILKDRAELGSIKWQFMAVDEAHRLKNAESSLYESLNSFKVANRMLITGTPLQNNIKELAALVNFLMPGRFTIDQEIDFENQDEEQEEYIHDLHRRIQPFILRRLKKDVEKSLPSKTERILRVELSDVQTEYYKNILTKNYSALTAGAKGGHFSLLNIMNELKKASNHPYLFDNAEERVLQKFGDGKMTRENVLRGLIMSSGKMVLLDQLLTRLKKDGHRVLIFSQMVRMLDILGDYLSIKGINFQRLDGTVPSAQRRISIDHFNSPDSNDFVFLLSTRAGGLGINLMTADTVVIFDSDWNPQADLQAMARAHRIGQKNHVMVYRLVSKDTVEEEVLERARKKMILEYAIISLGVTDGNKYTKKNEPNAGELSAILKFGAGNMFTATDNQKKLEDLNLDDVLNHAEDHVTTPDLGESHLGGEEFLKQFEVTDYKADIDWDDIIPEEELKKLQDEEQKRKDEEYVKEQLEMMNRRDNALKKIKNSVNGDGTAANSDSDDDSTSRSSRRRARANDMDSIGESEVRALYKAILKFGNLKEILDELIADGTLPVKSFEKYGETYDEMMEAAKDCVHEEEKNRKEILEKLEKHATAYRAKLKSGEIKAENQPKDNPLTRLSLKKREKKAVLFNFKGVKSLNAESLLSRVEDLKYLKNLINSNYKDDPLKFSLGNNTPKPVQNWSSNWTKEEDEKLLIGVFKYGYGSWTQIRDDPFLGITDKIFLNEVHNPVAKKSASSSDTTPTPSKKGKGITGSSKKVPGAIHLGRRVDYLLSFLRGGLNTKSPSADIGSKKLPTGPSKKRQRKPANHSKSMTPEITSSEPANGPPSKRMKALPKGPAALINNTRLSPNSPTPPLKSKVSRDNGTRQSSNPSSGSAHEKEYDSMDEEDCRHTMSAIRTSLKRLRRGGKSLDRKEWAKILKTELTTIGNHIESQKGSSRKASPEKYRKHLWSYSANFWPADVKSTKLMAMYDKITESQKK

Protein translocase subunit SecA (Escherichia coli (strain K12)), sequence (P10408 whole entry): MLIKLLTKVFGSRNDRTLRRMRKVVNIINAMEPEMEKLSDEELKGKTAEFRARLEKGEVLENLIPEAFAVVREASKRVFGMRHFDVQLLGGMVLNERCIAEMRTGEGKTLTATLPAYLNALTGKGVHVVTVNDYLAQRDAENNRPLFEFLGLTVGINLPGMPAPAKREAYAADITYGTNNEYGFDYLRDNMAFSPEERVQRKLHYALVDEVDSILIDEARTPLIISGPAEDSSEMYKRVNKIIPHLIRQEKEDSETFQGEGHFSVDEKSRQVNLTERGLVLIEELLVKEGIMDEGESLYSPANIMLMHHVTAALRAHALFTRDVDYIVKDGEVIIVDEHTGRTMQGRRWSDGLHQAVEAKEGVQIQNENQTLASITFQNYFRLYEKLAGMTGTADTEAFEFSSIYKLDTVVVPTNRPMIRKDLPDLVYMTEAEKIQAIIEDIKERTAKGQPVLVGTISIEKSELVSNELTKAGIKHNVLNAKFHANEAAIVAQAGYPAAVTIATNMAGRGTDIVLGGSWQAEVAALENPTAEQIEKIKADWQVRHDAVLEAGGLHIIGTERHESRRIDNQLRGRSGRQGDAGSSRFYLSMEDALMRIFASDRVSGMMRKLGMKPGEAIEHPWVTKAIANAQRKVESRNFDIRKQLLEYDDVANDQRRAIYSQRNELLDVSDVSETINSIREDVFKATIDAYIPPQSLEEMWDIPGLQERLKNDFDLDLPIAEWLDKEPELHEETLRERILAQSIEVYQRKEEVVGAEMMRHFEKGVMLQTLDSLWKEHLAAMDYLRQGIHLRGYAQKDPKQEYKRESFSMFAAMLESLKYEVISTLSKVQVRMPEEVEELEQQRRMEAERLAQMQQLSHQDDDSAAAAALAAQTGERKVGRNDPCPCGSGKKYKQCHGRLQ

SMILES | Percent Effect [1] [%] | Percent Effect [2] [%] | Percent Effect [3] [%] | Percent Effect [4] [%] | Percent Effect (Trypanosoma cruzi) [%] | Percent Effect [5] [%] | Percent Effect [6] [%] | Percent Effect (Homo sapiens) [%] | Percent Effect [7] [%] | Percent Effect [8] [%] | Percent Effect [9] [%]
O=C(O)c1cc2c(nc1O)CC(c1cccc(Cl)c1)CC2=O (configuration not stated) | -6.48 | 1.33 | 28.2 | 2.46 | -5.7 | -6.16 | 7.21 | 1.57 | 4.23 | 2.56 | -9.15
c1csc(CN2Cc3nccn3CC(Cn3cncn3)C2)n1 (configuration not stated) | 1.97 | 2.74 | 0.961 | 63.8 | -0.794 | 3.19 | 11.2 | -1.52 | 4.17 | 13.6 | -0.0341
CN(Cc1ncc[nH]1)CC(c1cccs1)N1CCOCC1 (configuration not stated) | -0.354 | 13.5 | -12.7 | -6.28 | 4.92 | -1.29 | 12.4 | 17.4 | 11.9 | 23.2 | -5.94
Cc1nc(CN2CCCC(Cn3cc(CCO)nn3)C2)c[nH]1 (configuration not stated) | -1.16 | 0 | -4.62 | 20.6 | 5.21 | 0.952 | 5.17 | -10.1 | 1.59 | 9.76 | -7.08
O=C(NCCCO)C1CC(=O)N(c2n[nH]c3cccc(F)c23)C1 (configuration not stated) | 0.204 | 17.3 | -5.17 | -2.48 | 1.57 | -12.2 | 10.5 | 2.36 | 5.29 | 15.4 | -14.8
CCOc1ncccc1CNC(=O)N1CCCC1c1cc(C)no1 (configuration not stated) | -3.76 | 8 | -5.83 | 0.983 | -1.66 | 0.521 | 12 | 14.2 | 8.2 | 16.1 | -6.86
N#Cc1ccccc1CN1C[C@@H]2CC[C@H](C1)N(CC1CC1)C2=O | -0.53 | 13.5 | -0.476 | 12.4 | 1.74 | 2.38 | 13.4 | 4.71 | 4.76 | 14.6 | -0.908
COc1cccc(OCC(=O)NS(=O)(=O)c2ccc(C)s2)c1 | -3.05 | 15.2 | -2.9 | -5.56 | 5.19 | 5.32 | 10.4 | 15.6 | 2.46 | 16.5 | -4.35
CC(C)N(C)Cc1cn2c(n1)CN(Cc1ccsc1)CC2 | 5.48 | 11 | 1.28 | 6.24 | -5.56 | -3.19 | 9.33 | 18.4 | 7.29 | 8.64 | 2.73
O=C(NCc1cc[nH]n1)N1CCN(c2ccccc2Cl)CC1 | -5 | 23.7 | -1.65 | 3.62 | 1.96 | -0.719 | 14.1 | 15.6 | 7.39 | 18.5 | -10.1
O=C(c1cnn2c1OCCC2)N1CCN(C/C=C/c2ccccc2)CC1 | -2.24 | 7.79 | 3.47 | 6.1 | -1.28 | -5.81 | 8.88 | 10.8 | 5.29 | 16.7 | -8.13
Cc1nc(C)n(CC2CN(c3ncnc4[nH]ccc34)CCO2)n1 (configuration not stated) | -2.48 | 11.4 | 24 | -0.101 | -3.38 | -2.37 | 6 | 28.6 | 2.08 | 12.7 | -20.9
Cc1ccc(N2CCCC3(COCCN(c4nccs4)C3)C2)nn1 (configuration not stated) | 0.955 | 0 | -4.27 | 3.78 | 1.79 | 1.2 | 11.7 | -6.58 | 5.21 | 3.7 | -1.92
CN1CCN(C(=O)c2cnc3c(cnn3C3CCCC3)c2)CC1 | -5.03 | 12.7 | -2.67 | -0.596 | 8.78 | 5.7 | 1.72 | -7.07 | 5.42 | 16.5 | -5.9
Cn1cccc1C(=O)N[C@@H]1CN(CC2CC2)[C@@H]2COC[C@@H]21 | -2.02 | 5.33 | -1.14 | 25.9 | -7.14 | -54.7 | -2.73 | -2.91 | 1.04 | 7.5 | -7.28
Cn1cc2c(n1)C(CNC(=O)Cc1ccsc1)OCC2 (configuration not stated) | -4.65 | 7.79 | -2.5 | -0.415 | 4.83 | -7.1 | 2.26 | 7.06 | 2.12 | 3.85 | -6.29
Cn1cc(C[C@H]2[C@H](O)CCN2CC2CC2)cn1 | -2.02 | -2.7 | 6.23 | 1.34 | 1.27 | -32.8 | 11.2 | 1.21 | 5.41 | 5.13 | 0.853
CCc1nc(CCNC(=O)Nc2ccc(C(=O)NC)cc2C)cs1 | -9.57 | 0 | -0.875 | 3.65 | -3.8 | -3.65 | 4.18 | 40.4 | -2.73 | -1.24 | -1.65
CN(C)C(=O)CS(=O)(=O)Cc1cc(Cl)c2c(c1)OCO2 | -3.08 | 18.4 | -1.27 | 2.86 | -0.654 | 3.96 | 5.16 | -13.9 | 6.4 | 23.5 | -7.39
O=C1CCC2(CCN(c3ncc(F)cn3)CC2)N1CCN1CCCC1 | -2.97 | 7.79 | -0.558 | -6.43 | -2.07 | 1.94 | 21.4 | 12.5 | 1.06 | 3.85 | -7.84
COCCN1CCC(NC(=O)C2(c3cc(C)cc(C)c3)CC2)CC1 | -5.08 | 0 | -4.53 | -1.6 | -1.59 | 0.719 | -1.95 | -10.6 | 1.48 | -1.24 | 6.15
Cc1ccc(CN2C[C@@H]3COC[C@@H](NS(C)(=O)=O)[C@@H]3C2)o1 | -1.26 | 2.67 | -0.569 | -2.48 | 8.69 | -54.7 | 12.5 | -3.72 | 1.04 | 17.5 | -8.24
